The values that follow come from ChEMBL document CHEMBL1961873, “Compounds: GSK PKIS; Assays: Nanosyn kinase panel” (2012).

The target in experiment [1] is T1, Serine/threonine-protein kinase Nek9 (Homo sapiens) (UniProt Q8TD19).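 Also: each value is a mean percent inhibition of NEK9.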
T1 sequence (whole entry): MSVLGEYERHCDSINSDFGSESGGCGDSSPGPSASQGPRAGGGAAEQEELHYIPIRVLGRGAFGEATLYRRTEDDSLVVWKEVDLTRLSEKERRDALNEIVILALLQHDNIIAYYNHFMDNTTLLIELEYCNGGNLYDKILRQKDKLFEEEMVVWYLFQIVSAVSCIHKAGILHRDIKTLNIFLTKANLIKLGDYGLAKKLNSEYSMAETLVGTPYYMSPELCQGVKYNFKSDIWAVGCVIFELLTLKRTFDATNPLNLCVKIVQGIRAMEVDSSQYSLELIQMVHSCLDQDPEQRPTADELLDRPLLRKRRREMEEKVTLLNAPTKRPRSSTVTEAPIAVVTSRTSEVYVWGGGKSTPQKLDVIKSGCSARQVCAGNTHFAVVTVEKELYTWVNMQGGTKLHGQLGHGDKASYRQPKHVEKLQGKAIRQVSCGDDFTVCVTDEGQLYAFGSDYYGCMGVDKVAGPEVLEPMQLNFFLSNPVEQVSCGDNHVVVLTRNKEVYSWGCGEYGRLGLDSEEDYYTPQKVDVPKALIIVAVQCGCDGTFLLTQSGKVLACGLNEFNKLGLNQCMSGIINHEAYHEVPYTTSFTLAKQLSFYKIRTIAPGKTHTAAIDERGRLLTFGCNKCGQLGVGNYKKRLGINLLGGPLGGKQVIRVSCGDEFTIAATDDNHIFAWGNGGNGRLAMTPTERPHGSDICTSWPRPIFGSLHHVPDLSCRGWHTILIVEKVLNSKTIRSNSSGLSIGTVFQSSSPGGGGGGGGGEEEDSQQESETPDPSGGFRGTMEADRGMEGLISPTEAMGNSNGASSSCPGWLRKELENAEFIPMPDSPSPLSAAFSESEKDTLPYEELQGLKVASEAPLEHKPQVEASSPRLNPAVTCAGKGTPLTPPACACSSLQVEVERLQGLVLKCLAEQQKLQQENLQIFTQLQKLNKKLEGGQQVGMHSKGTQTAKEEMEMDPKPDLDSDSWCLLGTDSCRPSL
Conditions: at 1 µM.

The target in experiment [2] is Serine/threonine-protein kinase PLK1 (Homo sapiens) (UniProt P53350). Conditions: at 0.1 µM.
Chain of Serine/threonine-protein kinase PLK1 (Homo sapiens) (P53350 whole entry): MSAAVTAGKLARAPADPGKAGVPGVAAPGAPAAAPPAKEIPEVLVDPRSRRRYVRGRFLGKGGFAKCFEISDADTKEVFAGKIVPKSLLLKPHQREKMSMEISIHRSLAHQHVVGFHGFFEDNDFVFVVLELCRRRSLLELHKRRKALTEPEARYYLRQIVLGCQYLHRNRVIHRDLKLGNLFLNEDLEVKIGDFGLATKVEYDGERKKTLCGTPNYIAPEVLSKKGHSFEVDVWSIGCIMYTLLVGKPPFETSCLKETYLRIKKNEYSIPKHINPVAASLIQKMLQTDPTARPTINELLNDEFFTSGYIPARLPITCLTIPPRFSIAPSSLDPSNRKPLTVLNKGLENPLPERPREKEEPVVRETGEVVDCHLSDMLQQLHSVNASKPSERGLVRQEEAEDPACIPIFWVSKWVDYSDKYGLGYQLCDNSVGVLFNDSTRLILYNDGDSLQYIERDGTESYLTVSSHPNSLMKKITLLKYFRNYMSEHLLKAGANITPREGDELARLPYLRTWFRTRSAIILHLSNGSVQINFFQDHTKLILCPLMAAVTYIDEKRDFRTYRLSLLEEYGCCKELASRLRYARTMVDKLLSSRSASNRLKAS
Experiment [3] shares this target. Conditions: at 1 µM.
For experiment [4], the target named is T2, Dual specificity protein kinase TTK (Homo sapiens) (UniProt P33981).
T2 sequence (whole entry): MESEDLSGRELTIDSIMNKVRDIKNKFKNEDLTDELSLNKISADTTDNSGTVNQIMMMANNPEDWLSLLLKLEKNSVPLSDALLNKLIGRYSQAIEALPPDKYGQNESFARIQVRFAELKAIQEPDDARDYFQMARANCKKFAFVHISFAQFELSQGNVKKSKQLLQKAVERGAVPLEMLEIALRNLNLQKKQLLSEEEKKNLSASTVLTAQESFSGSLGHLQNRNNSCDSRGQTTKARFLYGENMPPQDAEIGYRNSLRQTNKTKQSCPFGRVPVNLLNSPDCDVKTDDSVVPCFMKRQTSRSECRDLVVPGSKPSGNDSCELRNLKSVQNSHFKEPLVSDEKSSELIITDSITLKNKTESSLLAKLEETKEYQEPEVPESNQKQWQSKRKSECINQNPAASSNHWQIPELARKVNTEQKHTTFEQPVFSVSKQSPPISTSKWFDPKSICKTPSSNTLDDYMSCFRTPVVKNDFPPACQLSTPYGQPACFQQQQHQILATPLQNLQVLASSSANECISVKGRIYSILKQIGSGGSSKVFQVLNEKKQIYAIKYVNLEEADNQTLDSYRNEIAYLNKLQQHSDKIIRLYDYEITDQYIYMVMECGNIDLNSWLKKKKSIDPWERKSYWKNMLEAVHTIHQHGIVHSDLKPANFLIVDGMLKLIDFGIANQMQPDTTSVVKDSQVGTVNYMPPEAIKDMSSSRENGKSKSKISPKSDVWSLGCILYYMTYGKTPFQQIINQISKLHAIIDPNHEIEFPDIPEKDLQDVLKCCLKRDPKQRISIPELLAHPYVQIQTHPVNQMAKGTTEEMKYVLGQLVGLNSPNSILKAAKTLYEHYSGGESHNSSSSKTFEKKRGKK
Conditions: at 0.1 µM.

The test system of experiment [5] is T3, Receptor-type tyrosine-protein kinase FLT3 (Homo sapiens), P36888 [D835Y].
T3 sequence (whole entry): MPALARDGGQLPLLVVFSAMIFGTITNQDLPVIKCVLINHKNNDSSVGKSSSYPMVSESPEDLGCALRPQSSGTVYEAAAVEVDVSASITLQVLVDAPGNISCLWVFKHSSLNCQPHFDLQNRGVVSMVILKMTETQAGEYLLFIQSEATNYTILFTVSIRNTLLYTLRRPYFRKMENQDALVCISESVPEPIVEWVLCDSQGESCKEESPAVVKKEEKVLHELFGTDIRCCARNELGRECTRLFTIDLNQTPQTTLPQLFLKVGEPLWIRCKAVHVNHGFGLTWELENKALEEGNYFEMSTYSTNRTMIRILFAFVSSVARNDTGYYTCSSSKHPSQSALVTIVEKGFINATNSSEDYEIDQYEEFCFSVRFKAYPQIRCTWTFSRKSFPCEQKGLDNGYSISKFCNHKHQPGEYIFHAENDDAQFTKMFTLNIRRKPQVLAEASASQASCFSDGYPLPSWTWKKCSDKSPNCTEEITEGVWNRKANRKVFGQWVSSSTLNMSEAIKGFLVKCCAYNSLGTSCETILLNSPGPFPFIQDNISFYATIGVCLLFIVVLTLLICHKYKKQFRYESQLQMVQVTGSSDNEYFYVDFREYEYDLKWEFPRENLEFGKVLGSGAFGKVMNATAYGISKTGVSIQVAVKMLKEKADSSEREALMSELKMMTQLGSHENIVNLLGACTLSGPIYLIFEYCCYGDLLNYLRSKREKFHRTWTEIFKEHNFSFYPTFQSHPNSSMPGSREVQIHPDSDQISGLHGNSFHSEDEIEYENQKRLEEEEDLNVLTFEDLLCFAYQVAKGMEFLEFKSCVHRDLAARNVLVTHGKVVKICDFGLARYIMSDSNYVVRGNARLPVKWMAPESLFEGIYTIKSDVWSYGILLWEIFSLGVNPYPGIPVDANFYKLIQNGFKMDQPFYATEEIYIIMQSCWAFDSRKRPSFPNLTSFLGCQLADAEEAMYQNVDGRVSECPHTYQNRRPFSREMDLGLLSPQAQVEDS
The settings on record: at 1 µM.

In experiment [6] the target is Vascular endothelial growth factor receptor 3 (Homo sapiens) (UniProt P35916). The settings on record: at 0.1 µM.
Chain of Vascular endothelial growth factor receptor 3 (Homo sapiens) (P35916 whole entry): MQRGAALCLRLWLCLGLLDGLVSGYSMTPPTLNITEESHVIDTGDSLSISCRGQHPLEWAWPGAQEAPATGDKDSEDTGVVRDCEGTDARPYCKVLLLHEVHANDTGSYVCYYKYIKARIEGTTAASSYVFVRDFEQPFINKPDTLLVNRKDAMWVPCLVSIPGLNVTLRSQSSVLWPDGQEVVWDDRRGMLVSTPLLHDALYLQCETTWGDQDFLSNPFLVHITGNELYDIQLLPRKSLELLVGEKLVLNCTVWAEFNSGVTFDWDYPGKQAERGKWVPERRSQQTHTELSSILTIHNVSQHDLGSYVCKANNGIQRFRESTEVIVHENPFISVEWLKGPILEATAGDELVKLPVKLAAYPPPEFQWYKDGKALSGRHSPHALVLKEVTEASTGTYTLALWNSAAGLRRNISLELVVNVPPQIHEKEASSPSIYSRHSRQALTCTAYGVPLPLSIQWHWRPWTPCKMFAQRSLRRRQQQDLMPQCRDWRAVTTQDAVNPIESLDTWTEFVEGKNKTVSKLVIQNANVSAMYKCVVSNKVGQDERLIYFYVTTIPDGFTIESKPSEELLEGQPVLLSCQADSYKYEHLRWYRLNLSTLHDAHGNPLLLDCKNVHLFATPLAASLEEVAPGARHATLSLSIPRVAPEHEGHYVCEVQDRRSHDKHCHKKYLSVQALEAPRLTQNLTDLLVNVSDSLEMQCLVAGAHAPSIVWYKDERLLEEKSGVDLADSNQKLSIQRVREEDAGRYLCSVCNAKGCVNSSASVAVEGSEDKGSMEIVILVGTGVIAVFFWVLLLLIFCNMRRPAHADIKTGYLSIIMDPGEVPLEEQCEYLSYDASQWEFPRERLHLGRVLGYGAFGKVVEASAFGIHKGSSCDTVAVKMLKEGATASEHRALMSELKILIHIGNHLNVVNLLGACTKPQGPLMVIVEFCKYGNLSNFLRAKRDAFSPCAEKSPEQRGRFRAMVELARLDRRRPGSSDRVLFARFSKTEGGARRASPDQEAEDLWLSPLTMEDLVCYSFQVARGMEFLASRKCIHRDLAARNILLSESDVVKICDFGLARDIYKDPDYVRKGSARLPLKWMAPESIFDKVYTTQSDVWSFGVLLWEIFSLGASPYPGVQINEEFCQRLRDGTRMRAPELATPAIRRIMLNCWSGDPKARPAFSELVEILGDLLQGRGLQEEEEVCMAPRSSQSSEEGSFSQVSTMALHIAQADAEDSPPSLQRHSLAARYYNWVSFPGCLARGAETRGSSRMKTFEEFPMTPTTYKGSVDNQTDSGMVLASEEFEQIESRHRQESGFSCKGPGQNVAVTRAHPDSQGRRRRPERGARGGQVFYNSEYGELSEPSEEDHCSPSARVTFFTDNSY
For experiment [7] the target is unchanged. Conditions: at 1 µM.
Experiment [8] deals with Macrophage colony-stimulating factor 1 receptor (Homo sapiens) (UniProt P07333). The settings on record: at 0.1 µM.
Chain of Macrophage colony-stimulating factor 1 receptor (Homo sapiens) (P07333 whole entry): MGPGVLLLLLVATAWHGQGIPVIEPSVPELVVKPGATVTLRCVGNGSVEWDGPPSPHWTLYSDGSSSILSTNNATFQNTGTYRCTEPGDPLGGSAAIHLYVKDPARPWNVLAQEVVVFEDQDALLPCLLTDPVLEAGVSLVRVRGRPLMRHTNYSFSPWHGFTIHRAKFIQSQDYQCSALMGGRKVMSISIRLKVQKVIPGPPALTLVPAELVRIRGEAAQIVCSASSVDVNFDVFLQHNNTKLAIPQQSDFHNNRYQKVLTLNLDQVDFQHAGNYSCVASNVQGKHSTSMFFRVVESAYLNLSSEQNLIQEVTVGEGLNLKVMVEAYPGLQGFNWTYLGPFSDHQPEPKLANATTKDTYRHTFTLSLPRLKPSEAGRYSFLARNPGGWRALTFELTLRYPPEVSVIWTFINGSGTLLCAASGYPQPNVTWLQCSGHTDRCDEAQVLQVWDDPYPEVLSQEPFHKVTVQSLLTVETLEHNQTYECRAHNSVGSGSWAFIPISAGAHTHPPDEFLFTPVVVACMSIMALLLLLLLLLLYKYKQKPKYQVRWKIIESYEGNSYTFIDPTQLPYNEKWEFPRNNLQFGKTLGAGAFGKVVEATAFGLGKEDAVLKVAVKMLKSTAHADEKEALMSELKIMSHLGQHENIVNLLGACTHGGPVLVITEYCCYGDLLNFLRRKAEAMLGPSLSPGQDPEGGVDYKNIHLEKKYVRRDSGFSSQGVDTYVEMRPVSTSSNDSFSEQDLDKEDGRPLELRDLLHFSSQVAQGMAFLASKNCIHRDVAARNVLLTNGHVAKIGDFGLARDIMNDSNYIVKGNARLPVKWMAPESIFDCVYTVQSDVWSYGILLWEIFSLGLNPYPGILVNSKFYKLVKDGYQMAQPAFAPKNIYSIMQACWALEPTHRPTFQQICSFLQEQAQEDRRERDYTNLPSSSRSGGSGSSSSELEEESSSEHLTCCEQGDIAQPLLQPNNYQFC
Experiment [9] has the same target. Conditions: at 1 µM.
Experiment [10] deals with Tyrosine-protein kinase Fyn (Homo sapiens) (UniProt P06241). The settings on record: at 0.1 µM.
Chain of Tyrosine-protein kinase Fyn (Homo sapiens) (P06241 2-537 limits assumed): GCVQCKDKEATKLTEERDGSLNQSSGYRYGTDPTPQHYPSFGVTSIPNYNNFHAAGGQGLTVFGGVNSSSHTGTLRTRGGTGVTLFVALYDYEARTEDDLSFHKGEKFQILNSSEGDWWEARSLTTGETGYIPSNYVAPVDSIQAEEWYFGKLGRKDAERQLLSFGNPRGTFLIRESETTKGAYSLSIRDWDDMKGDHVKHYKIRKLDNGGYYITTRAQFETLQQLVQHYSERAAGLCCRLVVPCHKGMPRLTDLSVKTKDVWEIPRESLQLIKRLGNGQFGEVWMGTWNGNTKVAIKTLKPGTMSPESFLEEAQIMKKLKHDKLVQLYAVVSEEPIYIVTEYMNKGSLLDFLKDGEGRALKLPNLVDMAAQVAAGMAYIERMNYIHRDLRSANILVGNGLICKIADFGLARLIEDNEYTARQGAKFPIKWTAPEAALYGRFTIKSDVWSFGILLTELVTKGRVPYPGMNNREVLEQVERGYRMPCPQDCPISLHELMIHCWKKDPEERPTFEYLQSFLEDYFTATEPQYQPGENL
The target is the same in experiment [11]. Conditions: at 1 µM.
Experiment [12] has as its target Tyrosine-protein kinase HCK (Homo sapiens) (UniProt P08631). Conditions: at 0.1 µM.
The target is the same in experiment [13]. The settings on record: at 1 µM.
The target of experiment [14] is Insulin-like growth factor 1 receptor (Homo sapiens) (UniProt P08069). The settings on record: at 0.1 µM.
The target is the same in experiment [15]. Conditions: at 1 µM.
The target of experiment [16] is Insulin receptor (Homo sapiens) (UniProt P06213). The settings on record: at 0.1 µM.
Chain of Insulin receptor (Homo sapiens) (P06213 28-758 limits assumed): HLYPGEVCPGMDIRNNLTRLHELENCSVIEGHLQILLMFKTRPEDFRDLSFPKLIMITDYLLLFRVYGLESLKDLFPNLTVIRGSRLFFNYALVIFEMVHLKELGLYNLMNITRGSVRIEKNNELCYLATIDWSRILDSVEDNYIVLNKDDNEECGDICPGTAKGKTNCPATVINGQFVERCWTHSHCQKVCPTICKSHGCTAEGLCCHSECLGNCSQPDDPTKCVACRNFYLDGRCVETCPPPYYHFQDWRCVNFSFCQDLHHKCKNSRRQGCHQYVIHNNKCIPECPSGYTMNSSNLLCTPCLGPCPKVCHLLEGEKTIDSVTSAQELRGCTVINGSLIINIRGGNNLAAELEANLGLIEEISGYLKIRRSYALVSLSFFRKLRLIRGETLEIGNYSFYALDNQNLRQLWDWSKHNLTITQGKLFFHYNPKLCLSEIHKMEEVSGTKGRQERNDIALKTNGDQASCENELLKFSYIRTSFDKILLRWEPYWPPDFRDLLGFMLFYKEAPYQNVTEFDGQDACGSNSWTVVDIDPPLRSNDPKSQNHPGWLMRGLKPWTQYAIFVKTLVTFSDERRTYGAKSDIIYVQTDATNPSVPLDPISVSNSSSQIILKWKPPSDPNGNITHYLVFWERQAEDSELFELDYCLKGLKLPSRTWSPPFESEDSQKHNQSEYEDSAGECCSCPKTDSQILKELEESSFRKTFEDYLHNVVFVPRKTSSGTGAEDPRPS
Chain of Insulin receptor (Homo sapiens) (P06213 763-1382 limits assumed): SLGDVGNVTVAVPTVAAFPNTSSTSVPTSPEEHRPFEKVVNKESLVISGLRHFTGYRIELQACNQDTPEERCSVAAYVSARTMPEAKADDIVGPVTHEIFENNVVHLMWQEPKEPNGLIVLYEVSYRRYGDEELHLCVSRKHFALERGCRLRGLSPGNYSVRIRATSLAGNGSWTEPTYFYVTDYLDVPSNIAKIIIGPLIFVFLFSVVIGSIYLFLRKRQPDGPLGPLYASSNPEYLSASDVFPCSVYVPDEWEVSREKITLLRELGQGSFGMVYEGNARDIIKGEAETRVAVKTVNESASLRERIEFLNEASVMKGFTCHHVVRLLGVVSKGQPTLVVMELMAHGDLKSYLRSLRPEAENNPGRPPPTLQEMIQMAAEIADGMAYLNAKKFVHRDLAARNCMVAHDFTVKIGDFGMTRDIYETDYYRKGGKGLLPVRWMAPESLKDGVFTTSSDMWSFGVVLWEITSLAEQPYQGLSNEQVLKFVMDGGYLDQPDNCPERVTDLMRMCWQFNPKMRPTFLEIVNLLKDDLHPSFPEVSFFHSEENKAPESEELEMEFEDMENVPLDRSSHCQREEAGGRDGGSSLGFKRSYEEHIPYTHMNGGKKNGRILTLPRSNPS
Experiment [17] has the same target. Conditions: at 1 µM.
The target of experiment [18] is Insulin receptor-related protein (Homo sapiens) (UniProt P14616). Conditions: at 0.1 µM.
Experiment [19] has the same target. Conditions: at 1 µM.
The target in experiment [20] is T4, Tyrosine-protein kinase ITK/TSK (Homo sapiens) (UniProt Q08881).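 Also: mean percent inhibition of ITK from the GSK PKIS screen.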
T4 sequence (whole entry): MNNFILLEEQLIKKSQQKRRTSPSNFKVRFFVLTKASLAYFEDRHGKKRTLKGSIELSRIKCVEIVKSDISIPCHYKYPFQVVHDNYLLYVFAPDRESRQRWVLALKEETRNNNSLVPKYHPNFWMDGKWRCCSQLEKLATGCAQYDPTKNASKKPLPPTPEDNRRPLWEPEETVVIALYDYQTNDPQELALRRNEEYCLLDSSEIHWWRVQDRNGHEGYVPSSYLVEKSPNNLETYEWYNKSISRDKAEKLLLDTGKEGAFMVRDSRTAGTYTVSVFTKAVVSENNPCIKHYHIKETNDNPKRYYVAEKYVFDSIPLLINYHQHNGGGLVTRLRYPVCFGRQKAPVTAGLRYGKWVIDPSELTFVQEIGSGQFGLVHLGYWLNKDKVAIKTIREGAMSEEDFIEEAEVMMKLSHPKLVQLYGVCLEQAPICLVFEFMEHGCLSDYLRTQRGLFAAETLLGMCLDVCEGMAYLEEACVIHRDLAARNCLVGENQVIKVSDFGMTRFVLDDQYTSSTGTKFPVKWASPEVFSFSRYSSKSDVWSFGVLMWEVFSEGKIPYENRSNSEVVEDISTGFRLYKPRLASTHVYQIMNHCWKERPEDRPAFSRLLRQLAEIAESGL
The settings on record: at 0.1 µM.

Take `CCOc1nccc2c1nc(-c1nonc1N)n2CC`: the inhibition in [1] is 11.4%; in [2] it was 5.12%; in experiment [3], 5.25%; in experiment [4] it was 7.47%; in experiment [5] it was -1.34%; in experiment [6], 12.8%. The inhibition in experiment [7] came to 19.3%; in [8], 0.65%; in experiment [9] it was 2.68%; in [10], 0.3%; in [11], 3.27%; in [12] it was 4.58%. For the same compound, the inhibition in experiment [13] is 11.4%; in experiment [14] it was 7.26%; in experiment [15] it was 7.09%; in experiment [16] it was 0.75%; in experiment [17], -1.17%; in experiment [18], 1.03%. The inhibition in experiment [19] was found to be 2.48%; in experiment [20], 1.74%.
With `Cc1ccc(O)cc1Nc1ccnc2ccc(S(C)(=O)=O)cc12`, the inhibition was 7.62% in experiment [1]; 4.22% in experiment [2]; 2.78% in [3]; 8.17% in experiment [4]; -0.22% in experiment [5]; 21.3% in experiment [6]. Also, the inhibition worked out at 68.8% in experiment [7]; 5.71% in [8]; 15.8% in experiment [9]; 92.4% in [10]; 94.1% in experiment [11]; 87.2% in experiment [12]. For the same compound, the inhibition amounted to 89.9% in experiment [13]; 4.41% in experiment [14]; 3.85% in experiment [15]; 6.63% in experiment [16]; 8.39% in experiment [17]; 3.29% in experiment [18]. Moreover, the inhibition amounted to 3.19% in experiment [19] and 1.1% in experiment [20].
Turning to `Cc1cc(O)cc(C)c1/C=C/c1cncc(C(=O)N(C)C)c1`, the inhibition is 4.45% in experiment [1]; 5.15% in experiment [2]; 3.62% in experiment [3]; 1.2% in experiment [4]; 5.04% in experiment [5]; 4.71% in [6]. Moreover, the inhibition in [7] is 3.92%; in [8], 1.52%; in [9], 5.32%; in [10] it was 3.23%; in [11], 4.2%; in [12] it was 4.54%. In addition, the inhibition in [13] worked out at 10.8%; in experiment [14] it was 2.54%; in experiment [15] it was 5.15%; in [16], 2.68%; in experiment [17], 0.32%; in experiment [18] it was 2.71%. For the same compound, the inhibition worked out at 1% in experiment [19] and 1.43% in [20].
In the case of `COC(=O)c1cncc(/C=C/c2c(C)cc(O)cc2C)c1`, the inhibition in experiment [1] worked out at 3.89%; in experiment [2], 1.89%; in experiment [3] it was 1.85%; in experiment [4], 6.05%; in experiment [5], 1.33%; in [6], 4.3%. Also, the inhibition in experiment [7] came out at 2.63%; in experiment [8] it was 6.96%; in experiment [9], 37.7%; in [10], 3.73%; in experiment [11] it was 20%; in experiment [12], 8.77%. For the same compound, the inhibition amounted to 37.5% in experiment [13]; 2.87% in experiment [14]; 2.99% in [15]; 3.1% in [16]; 0.15% in [17]; 5.13% in experiment [18]. Moreover, the inhibition was 2.83% in experiment [19] and 0.96% in experiment [20].
As to `COc1cc2ncnc(Nc3ccc(C)c(O)c3)c2cc1OC`, the inhibition was determined as 11.6% in experiment [1]; 2.93% in experiment [2]; 2.77% in [3]; 9.85% in experiment [4]; 2.41% in experiment [5]; 97.5% in experiment [6]. For the same compound, the inhibition in experiment [7] worked out at 107%; in experiment [8] it was 4.29%; in [9], 6.14%; in experiment [10] it was 12.8%; in [11], 56.2%; in experiment [12], 44.9%. Also, the inhibition amounted to 75.1% in [13]; 12.2% in [14]; 11% in experiment [15]; 5.04% in [16]; 6.96% in [17]; 2.18% in experiment [18]. Also, the inhibition came out at 3.05% in experiment [19] and 1.63% in experiment [20].
For the compound `c1ccc(Cc2nc3ccc(Nc4ncnc5ccccc45)cc3[nH]2)cc1`, the inhibition in [1] was found to be 1.93%; in experiment [2], 2.22%; in [3], 1.76%; in experiment [4], 5.97%; in experiment [5], 5.06%; in [6], 0.79%. Besides, the inhibition in experiment [7] was found to be 2.3%; in experiment [8], 4.66%; in experiment [9] it was 5.24%; in [10], 1.56%; in experiment [11], 5.58%; in [12], 3.53%. Besides, the inhibition is 11.5% in experiment [13]; 2.6% in experiment [14]; 3.88% in experiment [15]; 3.54% in [16]; 8.19% in experiment [17]; 2.51% in experiment [18]. Further, the figures for the inhibition in experiment [19] and in experiment [20] were 3.31% and 0.82%, respectively.

What is called inhibition is the drop in the measured response relative to a control, in per cent.
